Many of the other results were omitted from the sample, so hits are more common in it than they were.
CHX counter = Cycloheximide Counterscreen for Small Molecule Inhibitors of Shiga Toxin. cell reporter, cycloheximide protein synthesis inhibition counterscreen. hit rate 12% among 300,000. max response, %; in the data active = max response mostly above about 13%, no sharp cut-off; inactive = mostly below about 14%; note: read at 38.3 µM for the half of the compounds with a filed dose
LASV entry inh = qHTS for Inhibitors of binding or entry into cells for Lassa Virus; hit rate 1.2% among 300,000; Lassa virus pseudotype entry inhibition, cell reporter; Potency, µM (doses to about 37.9 µM), hits mostly inhibitors; AID 540256, 2011; calls by dose curve; tested in HEK293 cells; note: nearly all actives have a fitted effect of over 50% in size
VACV Venus inh = qHTS for Stage-Specific Inhibitors of Vaccinia Orthopoxvirus: Venus Reporter Primary qHTS; Potency, µM (series often up to 36.5 µM), usual class: inhibitors; AID 720580, 2013; hit rate 0.46% among 330,000; Vaccinia virus Venus reporter expression, fluorescence; calls by dose curve; tested in A549 cells; note: nearly all actives have a fitted effect of over 30% in size
Marburg entry inh = qHTS for inhibitors of binding or entry into cells for Marburg Virus; AID 540276, 2011; Potency, µM (titrated, usually from 37.8 µM), most hits filed as inhibitors; Marburg virus pseudotyped entry inhibition, cell reporter; hit rate 1.8% among 300,000; calls by dose curve; tested in HEK293 cells
Vaccinia mCherry = qHTS for Stage-Specific Inhibitors of Vaccinia Orthopoxvirus: mCherry Reporter Primary qHTS. Vaccinia virus mCherry reporter infection, fluorescence. AID 720579, 2013. hit rate 0.63% among 310,000. Potency, µM (doses to about 36.5 µM), actives largely listed as inhibitors; calls by dose curve; tested in A549 cells; note: nearly all actives have a fitted effect of over 35% in size
Shiga toxin inh = A qHTS for Small Molecule Inhibitors of Shiga Toxin; Vero cells, Shiga toxin protein synthesis inhibition reporter; inhibition, % at 38.7 µM; hit rate 9.2% among 290,000; AID 2315, 2010; in the data active = inhibition mostly above about 28%, no sharp cut-off; inactive = mostly below about 43%
Numbers stand for hits; - = inactive; ? = inconclusive; . = no result given; [ ] = another dose, or the depositor's remark.

SMILES	CHX counter	LASV entry inh	VACV Venus inh	Marburg entry inh	Vaccinia mCherry	Shiga toxin inh
CC(C)OC(=O)NCCOC(=O)Nc1cccc(Cl)c1	-	-	-	-	-	-
CN(C)S(=O)(=O)c1cc(NC(=O)CN2CCN(c3ccccc3)CC2)ccc1Cl	-	3.55µM	-	?	-	-
O=C(NN1CCCCC1)c1cccc(COc2ccc(Cl)cc2)c1	76	?	-	?	-	90
COC(=O)c1ccc2nc(Nc3nc4c(F)cc(F)cc4s3)sc2c1	57	3.2µM	-	7.3µM	-	-
CC(C)NC(=O)CC(=O)N/N=C/c1cccs1	-	-	-	-	-	-
CCOC(=O)Cc1csc(NC(=S)NC(=O)c2ccccc2)n1	-	-	.	-	.	-
CC(=O)N1c2ccc(S(=O)(=O)NCC3CCC(C(=O)Nc4cccc(C)c4)CC3)cc2CC1C (centres undefined)	.	-	-	.	-	.
Cc1ccc(/C=N/Nc2ccnc3cc(Cl)ccc23)c(C)c1	-	?	.	?	.	-
Cc1cc(NC(=O)c2ccc3c(c2)OCCO3)no1	-	?	-	?	-	-
O=C1C(=O)N(Cc2cccnc2)C(c2cccc(O)c2)/C1=C(\O)c1ccc2c(c1)OCCO2 (centres undefined)	25	.	.	.	.	74
N#C/C(=C\c1ccc[nH]1)Sc1nc2ccccc2s1	-	-	?	-	.	-
O=C(NCc1cccnc1)Nc1ccc(Cl)c(Cl)c1	26	.	.	.	.	59
CCN(CC)C(=O)c1ccc(NC(=O)c2cccc(S(=O)(=O)N3CCN(C)CC3)c2)cc1	-	-	-	-	-	-
COc1ccccc1NC(=O)c1cc2cc3ccc(OC)c(Cl)c3nc2s1	.	-	-[7.34 µM]	.	-[7.34 µM]	.
CC1CC(=O)N(c2ccc(NCCc3ccc(O)cc3)c([N+](=O)[O-])c2)C1=O (centres undefined)	22	?	-	-	-	41
Cc1c(C(=O)NC(C)(C)CO)sc2ncnc(NCCN(C)C)c12	.	.	-	.	-	.
Cc1c(C(=O)Nc2nonc2-c2ccc(F)cc2)oc2ccc(F)cc12	-	?	?	?	?	-
O=C(Nc1ccc(Cn2cccn2)cc1)c1ccc(COc2cccc(Br)c2)cc1	19	5.6µM	?	0.56µM	?	-
CCOc1cc(/C=N/NC(=O)c2nn(C)cc2Br)ccc1OCc1ccccc1	-	-	-	-	-	-
O=C(CSc1cccc2cccnc12)N1CCCC1	42	?	11µM	?	11µM	37
CCOC(=O)c1ccc(N2Cc3ccccc3C2=NC(=O)c2cccs2)cc1	-	10µM	-	?	-	-
CCCc1ccc2oc(C(=O)NCCCN3CCOCC3)c(C)c2c1	50	-	?	?	?	67
O=C(CNC(=O)C1CCCCC1)OCC(=O)c1ccc(C2CCCCC2)cc1	.	.	-	.	-	.
C/C(CC(=O)Nc1cc(C)ccn1)=N\NC(=O)COc1cccc(C)c1	31.0	.	.	.	.	-
N#C/C(=C\c1ccccc1C(F)(F)F)C(=O)Nc1ccccc1	17	-	-	-	-	-
SMILES	CHX counter	LASV entry inh	VACV Venus inh	Marburg entry inh	Vaccinia mCherry	Shiga toxin inh
COC(=O)Nc1nc2c(s1)CCCC2	28	?	.	-	.	36
Cc1cc(-c2ccccc2)n(-c2ccccc2)n1	40.1	-	-	-	-	93.9
CCCOc1ccc(C(=O)NNC(=S)NC(=O)c2cccs2)cc1	-	?	?	11µM	10µM	-
CC(NC(=O)c1cccc(Cn2cc([N+](=O)[O-])cn2)c1)c1ccc(C(C)(C)C)cc1 (centres undefined)	-	-	.	?	.	-
CC1=CC(Cc2ccc(C)cc2)C(=O)N=N1 (centres undefined)	.	.	.	-	.	.
CC(C)c1ccc(OCc2nc(-c3ccccn3)no2)c(Br)c1	46	?	-	?	-	67
Cn1c(=O)[nH]c2c(c1=O)CCO2	.	-	-	-	-	.
CC12CCC3c4ccccc4CCC3(CO1)C2 (centres undefined)	.	.	-	.	-	.
CN1CCC(=NNC(=O)C(=O)Nc2cccc(Br)c2)CC1	-	-	-	?	-	-
Cc1nc2cc(C(=O)O)ccc2s1	44.4	?	.	?	.	132.7
COc1cccc(CN(C)C(=O)c2cc(COc3ccc4ncccc4c3)on2)c1	-	?	-	-	-	-
CN1CCN(S(=O)(=O)c2ccc(NC(=O)c3ccc([N+](=O)[O-])cc3)cc2)CC1	.	-	-	?	?	.
